Experimental data taken from publication PMC10954555.

target: RNA polymerase-associated protein LEO1 (UniProt Q8WVC0); assay: other; cross-linking mass spectrometry; other

Listed as a hit, yes:
RNA polymerase-associated protein CTR9 homolog, Q6PD62
RNA polymerase II-associated factor 1 homolog, Q8N7H5
Parafibromin, Q6P1J9
